The whole screen tested about 5,500 compounds, of which about 2,000 (36%) were called active. Not shown: some 18% with an inconclusive outcome. The list shows a part of the results. Unmarked numbers belong to inactive results. No stated cut-off is given here; in the data, active means normalized growth mostly below about 0.91 (no sharp cut-off); inconclusive means no clear call, values can overlap the other calls; inactive means mostly above about 0.92.
Assay: chemical genetic growth profiling, strain panel (AID 1159580);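 further: tested at 20 µM; growth read once vehicle control cultures reached saturation at 30 °C; 1 = growth at the plate median or of vehicle wells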
Details: growth OD

With `CC(=O)N1CCN(c2ccc(OCC3CO[C@](Cn4ccnc4)(c4ccc(Cl)cc4Cl)O3)cc2)CC1` (some centres undefined) the normalized growth (S. cerevisiae deletion strains, locus YJL187C, strain SWE1, stronger effect = lower value) was 0.0925 (active), the normalized growth (S. cerevisiae deletion strains, locus YJR043C, strain POL32, stronger effect = lower value) was 0.094 (active) and the normalized growth (S. cerevisiae deletion strains, locus YJR066W, strain TOR1, stronger effect = lower value) was 0.0283 (active). For the same compound, the normalized growth (S. cerevisiae deletion strains, locus YJR075W, strain HOC1, stronger effect = lower value) was 0.0852 (active), the normalized growth (S. cerevisiae deletion strains, locus YKL009W, strain mrt4, stronger effect = lower value) was 0.994 and the normalized growth (S. cerevisiae deletion strains, locus YKL068W, stronger effect = lower value) was 0.931 (active). For the same compound, the normalized growth (S. cerevisiae deletion strains, locus YKL085W, strain MDH1 (second series), stronger effect = lower value) was 0.795 (active), the normalized growth (S. cerevisiae deletion strains, locus YKL085W, strain MDH1, stronger effect = lower value) was 0.795 (active) and the normalized growth (S. cerevisiae deletion strains, locus YKL160W, strain elf1, stronger effect = lower value) was 0.104 (active). For the same compound, the normalized growth (S. cerevisiae deletion strains, locus YKL190W, strain CNB1, stronger effect = lower value) was 0.0638 (active), the normalized growth (S. cerevisiae deletion strains, locus YKR001C, strain vps1, stronger effect = lower value) was 0.112 (active) and the normalized growth (S. cerevisiae deletion strains, locus YKR026C, strain gcn3, stronger effect = lower value) was 0.168 (active). For the same compound, the normalized growth (S. cerevisiae deletion strains, locus YKR091W, strain srl3, stronger effect = lower value) was 0.108 (active), the normalized growth (S. cerevisiae deletion strains, locus YLL001W, strain dnm1, stronger effect = lower value) was 0.102 (active) and the normalized growth (S. cerevisiae deletion strains, locus YLL026W, stronger effect = lower value) was 0.0778 (active). The normalized growth (S. cerevisiae deletion strains, locus YLL041C, strain sdh2, stronger effect = lower value) was 0.0858 (active), the normalized growth (S. cerevisiae deletion strains, locus YLR027C, strain aat2, stronger effect = lower value) was 0.0792 (active) and the normalized growth (S. cerevisiae deletion strains, locus YLR039C, strain RIC1, stronger effect = lower value) was 0.444 (active). For the same compound, the normalized growth (S. cerevisiae deletion strains, locus YLR058C, strain SHM2, stronger effect = lower value) was 0.072 (active), the normalized growth (S. cerevisiae deletion strains, locus YLR102C, strain apc9, stronger effect = lower value) was 0.0929 (active) and the normalized growth (S. cerevisiae deletion strains, locus YLR113W, strain HOG1, stronger effect = lower value) was 0.16 (active). For the same compound, the normalized growth (S. cerevisiae deletion strains, locus YLR221C, strain rsa3, stronger effect = lower value) was 0.0852 (active), the normalized growth (S. cerevisiae deletion strains, locus YLR258W, strain gsy2, stronger effect = lower value) was 0.0919 (active) and the normalized growth (S. cerevisiae deletion strains, locus YLR262C, strain YPT6 (second series), stronger effect = lower value) was 0.314 (active). For the same compound, the normalized growth (S. cerevisiae deletion strains, locus YLR262C, strain YPT6, stronger effect = lower value) was 0.523 (active), the normalized growth (S. cerevisiae deletion strains, locus YLR268W, strain sec22, stronger effect = lower value) was 0.0953 (active) and the normalized growth (S. cerevisiae deletion strains, locus YLR320W, strain mms22, stronger effect = lower value) was 0.104 (active). The normalized growth (S. cerevisiae deletion strains, locus YLR330W, strain CHS5, stronger effect = lower value) was 0.0775 (active), the normalized growth (S. cerevisiae deletion strains, locus YLR342W, strain FKS1 (second series), stronger effect = lower value) was 0.0863 (active) and the normalized growth (S. cerevisiae deletion strains, locus YLR342W, strain FKS1, stronger effect = lower value) was 0.0875 (active). For the same compound, the normalized growth (S. cerevisiae deletion strains, locus YLR357W, strain rsc2, stronger effect = lower value) was 0.231 (active), the normalized growth (S. cerevisiae deletion strains, locus YLR370C, strain arc18, stronger effect = lower value) was 0.0894 (active) and the normalized growth (S. cerevisiae deletion strains, locus YLR371W, strain rom2, stronger effect = lower value) was 0.104 (active). The normalized growth (S. cerevisiae deletion strains, locus YLR384C, strain iki3, stronger effect = lower value) was 0.0857 (active), the normalized growth (S. cerevisiae deletion strains, locus YLR418C, strain cdc73, stronger effect = lower value) was 0.123 (active) and the normalized growth (S. cerevisiae deletion strains, locus YML016C, strain PPZ1, stronger effect = lower value) was 0.0722 (active). For the same compound, the normalized growth (S. cerevisiae deletion strains, locus YML032C, strain rad52, stronger effect = lower value) was 0.112 (active), the normalized growth (S. cerevisiae deletion strains, locus YML120C, strain ndi1, stronger effect = lower value) was 0.0823 (active) and the normalized growth (S. cerevisiae deletion strains, locus YML124C, strain tub3, stronger effect = lower value) was 0.0927 (active). For the same compound, the normalized growth (S. cerevisiae deletion strains, locus YMR058W, strain fet3, stronger effect = lower value) was 0.0959 (active), the normalized growth (S. cerevisiae deletion strains, locus YMR078C, strain ctf18, stronger effect = lower value) was 0.112 (active) and the normalized growth (S. cerevisiae deletion strains, locus YMR125W, strain sto1, stronger effect = lower value) was 0.102 (active). The normalized growth (S. cerevisiae deletion strains, locus YMR129W, stronger effect = lower value) was 0.0847 (active), the normalized growth (S. cerevisiae deletion strains, locus YMR205C, strain PFK2, stronger effect = lower value) was 0.141 (active) and the normalized growth (S. cerevisiae deletion strains, locus YMR223W, strain ubp8, stronger effect = lower value) was 0.105 (active). The normalized growth (S. cerevisiae deletion strains, locus YMR231W, strain pep5, stronger effect = lower value) was 0.403 (active), the normalized growth (S. cerevisiae deletion strains, locus YMR263W, strain SAP30, stronger effect = lower value) was 0.157 (active) and the normalized growth (S. cerevisiae deletion strains, locus YMR307W, strain GAS1, stronger effect = lower value) was 0.159 (active). The normalized growth (S. cerevisiae deletion strains, locus YNL067W, strain RPL9B, stronger effect = lower value) was 0.0729 (active), the normalized growth (S. cerevisiae deletion strains, locus YNL071W, strain lat1, stronger effect = lower value) was 0.0698 (active) and the normalized growth (S. cerevisiae deletion strains, locus YNL183C, strain NPR1, stronger effect = lower value) was 0.0744 (active). The normalized growth (S. cerevisiae deletion strains, locus YNL209W, strain ssb2, stronger effect = lower value) was 0.195 (active), the normalized growth (S. cerevisiae deletion strains, locus YNL233W, strain BNI4, stronger effect = lower value) was 0.0732 (active) and the normalized growth (S. cerevisiae deletion strains, locus YNL248C, strain rpa49, stronger effect = lower value) was 0.0896 (active). The normalized growth (S. cerevisiae deletion strains, locus YNL250W, strain rad50, stronger effect = lower value) was 0.896 (active), the normalized growth (S. cerevisiae deletion strains, locus YNL271C, strain bni1, stronger effect = lower value) was 0.906 (active) and the normalized growth (S. cerevisiae deletion strains, locus YNL298W, strain CLA4, stronger effect = lower value) was 0.246 (active). The normalized growth (S. cerevisiae deletion strains, locus YNL307C, strain MCK1, stronger effect = lower value) was 0.0791 (active), the normalized growth (S. cerevisiae deletion strains, locus YNL322C, strain KRE1 (second series), stronger effect = lower value) was 0.115 (active) and the normalized growth (S. cerevisiae deletion strains, locus YNR049C, strain mso1, stronger effect = lower value) was 0.0955 (active). The normalized growth (S. cerevisiae deletion strains, locus YNR052C, strain pop2, stronger effect = lower value) was 0.144 (active), the normalized growth (S. cerevisiae deletion strains, locus YOL012C, strain htz1) was 0.25 and the normalized growth (S. cerevisiae deletion strains, locus YOL147C, strain pex11, stronger effect = lower value) was 0.0768 (active). For the same compound, the normalized growth (S. cerevisiae deletion strains, locus YOR001W, strain rrp6, stronger effect = lower value) was 0.0988 (active), the normalized growth (S. cerevisiae deletion strains, locus YOR061W, strain CKA2, stronger effect = lower value) was 0.125 (active) and the normalized growth (S. cerevisiae deletion strains, locus YOR069W, strain VPS5, stronger effect = lower value) was 0.0927 (active). The normalized growth (S. cerevisiae deletion strains, locus YOR070C, strain gyp1, stronger effect = lower value) was 0.0793 (active), the normalized growth (S. cerevisiae deletion strains, locus YOR080W, strain dia2, stronger effect = lower value) was 0.096 (active) and the normalized growth (S. cerevisiae deletion strains, locus YOR083W, strain WHI5, stronger effect = lower value) was 0.136 (active). For the same compound, the normalized growth (S. cerevisiae deletion strains, locus YOR106W, strain vam3, stronger effect = lower value) was 0.116 (active), the normalized growth (S. cerevisiae deletion strains, locus YOR136W, strain idh2, stronger effect = lower value) was 0.112 (active) and the normalized growth (S. cerevisiae deletion strains, locus YOR144C, strain elg1, stronger effect = lower value) was 0.0877 (active). The normalized growth (S. cerevisiae deletion strains, locus YOR184W, strain ser1, stronger effect = lower value) was 0.0917 (active), the normalized growth (S. cerevisiae deletion strains, locus YOR231W, strain MKK1, stronger effect = lower value) was 0.157 (active) and the normalized growth (S. cerevisiae deletion strains, locus YOR265W, strain rbl2, stronger effect = lower value) was 0.0927 (active). The normalized growth (S. cerevisiae deletion strains, locus YOR270C, strain vph1, stronger effect = lower value) was 0.112 (active), the normalized growth (S. cerevisiae deletion strains, locus YOR290C, strain snf2, stronger effect = lower value) was 0.0982 (active) and the normalized growth (S. cerevisiae deletion strains, locus YOR316C, strain cot1, stronger effect = lower value) was 0.0844 (active). The normalized growth (S. cerevisiae deletion strains, locus YPL051W, strain arl3, stronger effect = lower value) was 0.141 (active), the normalized growth (S. cerevisiae deletion strains, locus YPL078C, strain atp4, stronger effect = lower value) was 0.0953 (active) and the normalized growth (S. cerevisiae deletion strains, locus YPL106C, strain sse1, stronger effect = lower value) was 0.137 (active). For the same compound, the normalized growth (S. cerevisiae deletion strains, locus YPL240C, strain hsp82, stronger effect = lower value) was 0.09 (active), the normalized growth (S. cerevisiae deletion strains, locus YPL256C, strain CLN2, stronger effect = lower value) was 0.182 (active) and the normalized growth (S. cerevisiae deletion strains, locus YPR119W, strain clb2, stronger effect = lower value) was 0.105 (active). For the same compound, the normalized growth (S. cerevisiae deletion strains, locus YPR141C, strain kar3, stronger effect = lower value) was 0.971, the normalized growth (S. cerevisiae deletion strains, locus YPR163C, strain tif3, stronger effect = lower value) was 0.105 (active) and the normalized growth (S. cerevisiae deletion strains, locus YPR167C, strain met16, stronger effect = lower value) was 0.1 (active). The normalized growth (S. cerevisiae deletion strains, strain wtn01, stronger effect = lower value) was 0.0951 (active) and the normalized growth (S. cerevisiae strains, strain wild type, stronger effect = lower value) was 0.0668 (active).
